Experimental findings from PubChem BioAssay (NCATS) are described below.

Test [1] in a line: qHTS assay for small molecule agonists of retinoid X receptor alpha signaling (AID 588544).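 On activation: 0% = DMSO basal wells and 100% = reference agonist.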 As to conditions: HEK293T RXRa-UAS-bla, beta-lactamase reporter, 18 h; 530 nm emission.
Test [2] deals with Retinoic acid receptor RXR-alpha (Homo sapiens) (UniProt P19793). The test is described as above. As to conditions: HEK293T RXRa-UAS-bla, beta-lactamase reporter, 18 h; series mostly up to 76.7 µM.
Retinoic acid receptor RXR-alpha (Homo sapiens), sequence (P19793 whole entry, looked up): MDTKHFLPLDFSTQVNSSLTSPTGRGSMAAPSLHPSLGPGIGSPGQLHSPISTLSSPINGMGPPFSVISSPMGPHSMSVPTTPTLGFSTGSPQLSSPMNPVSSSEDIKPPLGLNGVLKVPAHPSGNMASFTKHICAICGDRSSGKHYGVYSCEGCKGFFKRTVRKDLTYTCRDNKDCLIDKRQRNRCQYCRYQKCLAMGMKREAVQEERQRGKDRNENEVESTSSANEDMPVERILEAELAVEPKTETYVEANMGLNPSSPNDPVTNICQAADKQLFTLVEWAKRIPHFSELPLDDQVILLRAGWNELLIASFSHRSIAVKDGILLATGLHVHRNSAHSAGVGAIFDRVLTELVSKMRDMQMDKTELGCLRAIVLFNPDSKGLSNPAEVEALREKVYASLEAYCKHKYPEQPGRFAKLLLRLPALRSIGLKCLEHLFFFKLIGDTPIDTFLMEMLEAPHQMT
In test [3] the target is Thyroid hormone receptor beta (Homo sapiens) (UniProt P10828). The test is described as follows: qHTS assay for small molecule agonists of thyroid hormone receptor beta signaling (AID 588545).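 Further: 0% = DMSO only and 100% = 10 nM T3.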 The following applies: TR-UAS-bla GripTite HEK 293, beta-lactamase ratio, agonist mode, 18 h, percent of T3 response, DMSO as zero; series mostly up to 76.7 µM. In short, it runs like this: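 Stimulation of a TR-driven beta-lactamase reporter was quantified in GripTite HEK 293 cells. Compound series ran for 18 hrs; curves were normalized to T3 and DMSO controls and fitted to yield EC50.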
Thyroid hormone receptor beta (Homo sapiens), sequence (P10828 whole entry, looked up): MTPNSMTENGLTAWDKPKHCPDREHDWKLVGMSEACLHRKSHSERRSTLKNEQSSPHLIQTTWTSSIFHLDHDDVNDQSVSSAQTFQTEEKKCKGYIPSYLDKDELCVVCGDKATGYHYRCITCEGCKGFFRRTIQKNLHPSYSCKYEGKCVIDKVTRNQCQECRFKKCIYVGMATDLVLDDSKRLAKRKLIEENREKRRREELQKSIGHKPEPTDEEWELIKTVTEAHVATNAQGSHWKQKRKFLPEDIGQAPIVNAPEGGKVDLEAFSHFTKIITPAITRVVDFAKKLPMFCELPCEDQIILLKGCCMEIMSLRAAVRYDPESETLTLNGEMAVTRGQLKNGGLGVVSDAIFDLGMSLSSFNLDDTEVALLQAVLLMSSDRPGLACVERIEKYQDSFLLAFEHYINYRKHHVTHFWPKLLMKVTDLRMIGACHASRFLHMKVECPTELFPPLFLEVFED
A general note: qHTS replaces the single test concentration by a dilution series.

Test [4] in a line: qHTS assay for small molecule antagonists of retinoid X receptor alpha signaling (AID 588546; active means well fitted inhibition curve with a large enough effect in the signal ratio, with a control signal flat, not every such curve was filed as active; the % refers to the signal ratio;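 further: cells stimulated with 9-cis-retinoic acid as agonist; on the % scale 0 is the no-effect control and ±100 the full control effect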). As to conditions: HEK293T RXRa-UAS-bla, beta-lactamase ratio, antagonist mode; measured here: W530 green channel, cytotoxicity proxy. The procedure, abridged: (§1)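 Beta-lactamase reporter inhibition, read as CCF4 fluorescence ratio (ex 405, em 460/530 nm) after 2 h at RT. HEK293T UAS-bla cells, 2500/well, were stimulated with 9-cis-RA at 500 or 100 nM final alongside test compound for 18 h at 37 C.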

Test [5] has as its target Retinoic acid receptor RXR-alpha (Homo sapiens) (UniProt P19793). The test is described as above. As to conditions: HEK293T RXRa-UAS-bla, beta-lactamase ratio, antagonist mode. In short, it runs like this: as §1
Test [6] concerns the target Thyroid hormone receptor beta (Homo sapiens) (UniProt P10828). The test is described as follows: qHTS assay for small molecule antagonists of thyroid hormone receptor beta signaling (AID 588547; active means well fitted inhibition curve with a large enough effect in the signal ratio, with a control signal flat, not every such curve was filed as active; the % refers to the signal ratio;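 further: cells stimulated with 0.4 nM T3 agonist during compound exposure; on the % scale 0 is the no-effect control and ±100 the full control effect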). As to conditions: TR-UAS-bla HEK293, beta-lactamase ratio, antagonist mode, 18 h. The procedure, abridged:
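TR-UAS-bla GripTite HEK293 cells in 2% charcoal/dextran FBS medium were preincubated 4 h at 37 C, given compound (0.59 nM to 92 uM) plus 0.4 nM T3 (final) for 18 h, then CCF4 for 2 h at RT; Hill fit gave IC50.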

Test [7] concerns the target Voltage-gated inwardly rectifying potassium channel KCNH2 (Homo sapiens) (UniProt Q12809). The experiment in a line: qHTS Assay for Small Molecule Inhibitors of the Human hERG Channel Activity (AID 588834; active means well fitted curve in the direction sought with a large enough effect; an effect the other way counts as inactive or inconclusive;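 further: top concentration of the series differs between compounds; on the % scale 0 is the no-effect control and ±100 the full control effect; lower thallium flux fluorescence means stronger hERG block; nearly all actives have a fitted effect of over 50% in size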). As to conditions: U2OS BacMam hERG, FluxOR thallium flux fluorescence; series mostly up to 92.2 µM. The procedure, abridged: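 U2OS cells transduced with hERG via BacMam (MOI ~100), plated 2000/well, loaded with FluxOR thallium dye, compound ~10 min, then stimulation buffer; fluorescence decrease read kinetically; AC50 from Hill fits.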

Test [8] is described as follows: qHTS assay for small molecule agonists of the antioxidant response element (ARE) signaling pathway (AID 651741; active means well fitted activation curve with a large enough effect in the signal ratio; the % refers to the signal ratio; further: % of control where 0% means no effect). As to conditions: HepG2 ARE-bla reporter, beta-lactamase FRET ratio, 16 h; series mostly up to 96 µM. In short, it runs like this:
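Compounds in DMSO are pinned onto HepG2 ARE-bla cells (2,000/well) that were preincubated 5 h; plates stay 16 h at 37 C, then beta-lactamase activity is detected with LiveBLAzer B/G substrate by fluorescence.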

A short description of test [9]: qHTS assay for small molecule activators of the p53 signaling pathway (AID 651743; active means well fitted activation curve with a large enough effect in the signal ratio, not every such curve was filed as active; the % refers to the signal ratio; further: % of control where 0% means no effect). As to conditions: HCT-116 p53RE-bla, beta-lactamase FRET ratio, 16 h; stronger effect = higher value. The procedure, abridged: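 Cell-based beta-lactamase reporter (p53 response elements, HCT-116 background). After a 5-hour preincubation, cells received compound for 16 hours at 37 C; substrate development ran 2 hours at room temperature.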

The nature of test [10]: qHTS assay for small molecule activators of the nuclear factor-kappa B (NF-kB) signaling pathway (AID 651749; active means well fitted activation curve with a large enough effect in the signal ratio; the % refers to the signal ratio; further: % of control where 0% means no effect). As to conditions: NF-kB-bla ME-180 cells, beta-lactamase FRET ratio, 16 h; stronger effect = higher value. The procedure, abridged:
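Screening used 2,000 ME-180 reporter cells per well exposed to pinned compound (23 nL) or DMSO; after 16 hr at 37C, beta-lactamase expression under NF-kB control was assessed through FRET.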

A short description of test [11]: qHTS assay for small molecule disruptors of the mitochondrial membrane potential - 5 hr assay (AID 651755). Further: on the % scale 0 is the no-effect control and ±100 the full control effect; nearly all actives have a fitted effect of over 40% in size. As to conditions: JC-1-type ratio dye; series mostly up to 92.2 µM. The procedure, abridged:
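HepG2 cells, attached overnight at 37C, were exposed to compound or DMSO for 5 hr at 37C, 5% CO2. Mito-MPS dye was then added for 30 min, and fluorescence read at 490/535 nm (monomers) and 540/590 nm (aggregates).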

Test [12] deals with Tumor necrosis factor (Homo sapiens) (UniProt P01375). The test is described as follows: qHTS assay to identify small molecules that stimulate Tumor Necrosis Factor-alpha (TNF-alpha) secretion (AID 651757; active means well fitted curve in the direction sought with a large enough effect in the signal ratio; the % refers to the signal ratio; further: 0% is about no effect). As to conditions: Human cells, HTRF 665/615 ratio; series mostly up to 92.2 µM. The procedure, abridged:
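Read-out is HTRF, a TR-FRET sandwich of cryptate- and XL665-labeled anti-TNF-alpha antibodies detecting cytokine secreted by THP-1 cells. Cells had been incubated with test compounds at 37 C for 17 hrs beforehand.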

The nature of test [13]: qHTS assay to identify small molecules that stimulate interleukin-8 (IL-8) secretion (AID 651758; active means well fitted activation curve with a large enough effect in the signal ratio; the % refers to the signal ratio; further: 0% is about no effect). The following applies: HTRF ratio (665/615); series mostly up to 92.2 µM. The procedure, abridged:
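THP-1, 2000 cells/well; cpd 16 h, 37 C; add cryptate + XL665 anti-IL-8 Abs; RT 1-3 h; TR-FRET read.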

Test [14] deals with Peroxisome proliferator-activated receptor alpha (Homo sapiens) (UniProt Q07869). The experiment in a line: qHTS assay for small molecule agonists of the peroxisome proliferator-activated receptor alpha (PPARalpha) signaling pathway (AID 651778; active means well fitted curve in the direction sought with a large enough effect; an effect the other way counts as inactive or inconclusive; further: % of control where 0% means no effect). As to conditions: PathHunter PPARalpha complementation, chemiluminescence, 6 h; stronger effect = higher value. The procedure, abridged:
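Cells plated at 2,000/well and held overnight at 37 C, 5% CO2, then compound added by pin tool for 6 hr; after PathHunter detection reagent and 60 min at room temperature, chemiluminescence from enzyme complementation was read.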

Test [15] addresses Nuclear receptor ROR-gamma (Homo sapiens) (UniProt P51449). The test is described as follows: qHTS assay for small molecule antagonists of the retinoid-related orphan receptor gamma (ROR-gamma) signaling pathway (AID 651802; active means well fitted curve in the direction sought with a large enough effect; an effect the other way counts as inactive or inconclusive;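 further: luciferase reporter luminescence driven by ROR response element; on the % scale 0 is the no-effect control and ±100 the full control effect; nearly all actives have a fitted effect of over 60% in size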). The following applies: ROR-gamma antagonist cell reporter assay; series mostly up to 92.2 µM. In short, it runs like this: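 CHO, TET-inducible ROR + RORE-LUC reporter, 1536-well qHTS. Compound pinned, doxycycline added, 16hr 37C/5% CO2. ONE-Glo, 30 min RT, luminescence; signal drop scored as antagonism.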

A short description of test [16]: qHTS assay for small molecule antagonists of the retinoid-related orphan receptor gamma (ROR-gamma) signaling pathway - cell viability counter screen (AID 720652; active means well fitted curve in the direction sought with a large enough effect in the repeat runs; an effect the other way counts as inactive or inconclusive;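 further: compound exposure lasted 16 hr before ATP read; on the % scale 0 is the no-effect control and ±100 the full control effect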). As to conditions: RORgamma reporter cell line viability counter screen; series mostly up to 92.2 µM. The procedure, abridged: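 Luminescence from CellTiter-Glo after 30 min at room temperature reported cellular ATP as the cytotoxicity measure. Cells were the CHO reporter line with doxycycline-induced ROR-gamma expression, exposed to compound for 16 hr at 37 C.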

The nature of test [17]: qHTS assay for small molecule agonists of the antioxidant response element (ARE) signaling pathway measured by Nrf2-dependant transcriptional activity - cell viability counter screen (AID 720653; active means well fitted curve in the direction sought with a large enough effect in the repeat runs; an effect the other way counts as inactive or inconclusive; further: on the % scale 0 is the no-effect control and ±100 the full control effect). The following applies: ARE-bla HepG2 viability, CellTiter-Glo ATP luminescence, 16 h; stronger effect = lower value. In short, it runs like this: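 ARE-bla HepG2 cells (2,000/well) rested 5 hrs at 37C/5% CO2, then exposed to compounds in DMSO for 16 hrs. Viability was read in the same wells as intracellular ATP by luminescence, 30 min at room temperature after reagent addition.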

The nature of test [18]: qHTS assay for small molecule disruptors of the mitochondrial membrane potential - 1 hr assay (AID 651754). Further: on the % scale 0 is the no-effect control and ±100 the full control effect; nearly all actives have a fitted effect of over 35% in size. The following applies: series mostly up to 92.2 µM. The procedure, abridged:
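HepG2, 2,000 cells/well, overnight attachment; cpd or DMSO 1 hr, 37C/5% CO2; Mito-MPS dye 30 min, 37C; fluorescence monomer (490/535) and aggregate (540/590).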

Test [19] can be described thus: qHTS assay for small molecule agonists of the antioxidant response element (ARE) signaling pathway measured by Nrf2-dependant transcriptional activity (AID 720636; active means well fitted curve in the direction sought with a large enough effect in the repeat runs; an effect the other way counts as inactive or inconclusive; further: % of control where 0% means no effect). The following applies: ARE-luc HepG2, Nrf2 luciferase reporter, 16 h; series mostly up to 92.4 µM. The procedure, abridged: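 ARE-luc HepG2 cells carrying an Nrf2-responsive luciferase reporter, in medium with 1% dialyzed FBS, exposed to compound for 16 hr at 37 C, 5% CO2. Luminescence read 30 min after ONE-Glo addition.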

Test [20] in a line: qHTS assay for environmental chemicals that activate the Aryl hydrocarbon Receptor (AhR) signaling pathway (AID 651777; active means well fitted curve in the direction sought with a large enough effect; an effect the other way counts as inactive or inconclusive; further: % of control where 0% means no effect; nearly all actives have a fitted effect of over 15% in size). As to conditions: 1A2-DRE human hepatoma cells, luciferase, 24 h; activation: stronger effect = higher value. The procedure, abridged: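 Human hepatoma 1A2-DRE cells stably carrying a DRE/CYP1A2 promoter–luciferase reporter, 1,200 cells/well, exposed to compound 24 hr at 37 C. Luciferase read by One-Glo luminescence after 30 min at room temperature; increased signal marks AhR activation.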

Molecules are shown by their SMILES. Records with an inconclusive call do not appear. The source made the active and inactive calls. Unless noted, the call rests on the fitted dose curve.

Nuclear receptor ROR-gamma (Homo sapiens), sequence (P51449 whole entry, looked up): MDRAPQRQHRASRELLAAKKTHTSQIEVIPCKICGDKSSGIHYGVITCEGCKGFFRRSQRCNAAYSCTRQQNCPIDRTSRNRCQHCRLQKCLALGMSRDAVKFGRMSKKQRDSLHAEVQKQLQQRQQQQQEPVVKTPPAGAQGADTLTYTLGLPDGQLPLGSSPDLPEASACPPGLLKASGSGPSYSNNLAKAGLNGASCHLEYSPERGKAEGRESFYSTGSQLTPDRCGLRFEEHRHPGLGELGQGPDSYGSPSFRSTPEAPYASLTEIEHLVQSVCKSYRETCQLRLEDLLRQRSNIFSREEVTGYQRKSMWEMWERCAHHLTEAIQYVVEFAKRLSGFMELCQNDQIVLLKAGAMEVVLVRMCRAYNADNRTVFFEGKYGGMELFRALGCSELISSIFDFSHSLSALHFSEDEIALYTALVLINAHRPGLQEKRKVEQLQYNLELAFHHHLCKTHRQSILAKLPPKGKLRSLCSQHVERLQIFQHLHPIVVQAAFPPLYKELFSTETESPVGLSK
Peroxisome proliferator-activated receptor alpha (Homo sapiens), sequence (Q07869 whole entry, looked up): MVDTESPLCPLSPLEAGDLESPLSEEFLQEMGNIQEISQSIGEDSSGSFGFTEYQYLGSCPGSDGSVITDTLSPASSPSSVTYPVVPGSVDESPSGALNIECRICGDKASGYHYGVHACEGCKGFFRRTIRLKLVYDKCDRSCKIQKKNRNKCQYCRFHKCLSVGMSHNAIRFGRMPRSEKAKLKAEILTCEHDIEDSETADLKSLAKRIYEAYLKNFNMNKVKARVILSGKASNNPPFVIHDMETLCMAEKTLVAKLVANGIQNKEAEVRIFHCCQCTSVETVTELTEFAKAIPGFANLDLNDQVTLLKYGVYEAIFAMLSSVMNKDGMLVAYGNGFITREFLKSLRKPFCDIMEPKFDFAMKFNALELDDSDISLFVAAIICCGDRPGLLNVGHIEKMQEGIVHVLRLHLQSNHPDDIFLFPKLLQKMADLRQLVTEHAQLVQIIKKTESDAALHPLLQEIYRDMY
Tumor necrosis factor (Homo sapiens), sequence (P01375 whole entry, looked up): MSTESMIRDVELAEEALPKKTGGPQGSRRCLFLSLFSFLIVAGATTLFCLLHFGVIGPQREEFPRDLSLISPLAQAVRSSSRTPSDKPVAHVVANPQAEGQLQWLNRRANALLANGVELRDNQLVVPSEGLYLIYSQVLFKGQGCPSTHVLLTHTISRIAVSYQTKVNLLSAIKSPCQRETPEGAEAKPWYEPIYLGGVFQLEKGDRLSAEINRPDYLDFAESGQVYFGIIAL
Voltage-gated inwardly rectifying potassium channel KCNH2 (Homo sapiens), sequence (Q12809 whole entry, looked up): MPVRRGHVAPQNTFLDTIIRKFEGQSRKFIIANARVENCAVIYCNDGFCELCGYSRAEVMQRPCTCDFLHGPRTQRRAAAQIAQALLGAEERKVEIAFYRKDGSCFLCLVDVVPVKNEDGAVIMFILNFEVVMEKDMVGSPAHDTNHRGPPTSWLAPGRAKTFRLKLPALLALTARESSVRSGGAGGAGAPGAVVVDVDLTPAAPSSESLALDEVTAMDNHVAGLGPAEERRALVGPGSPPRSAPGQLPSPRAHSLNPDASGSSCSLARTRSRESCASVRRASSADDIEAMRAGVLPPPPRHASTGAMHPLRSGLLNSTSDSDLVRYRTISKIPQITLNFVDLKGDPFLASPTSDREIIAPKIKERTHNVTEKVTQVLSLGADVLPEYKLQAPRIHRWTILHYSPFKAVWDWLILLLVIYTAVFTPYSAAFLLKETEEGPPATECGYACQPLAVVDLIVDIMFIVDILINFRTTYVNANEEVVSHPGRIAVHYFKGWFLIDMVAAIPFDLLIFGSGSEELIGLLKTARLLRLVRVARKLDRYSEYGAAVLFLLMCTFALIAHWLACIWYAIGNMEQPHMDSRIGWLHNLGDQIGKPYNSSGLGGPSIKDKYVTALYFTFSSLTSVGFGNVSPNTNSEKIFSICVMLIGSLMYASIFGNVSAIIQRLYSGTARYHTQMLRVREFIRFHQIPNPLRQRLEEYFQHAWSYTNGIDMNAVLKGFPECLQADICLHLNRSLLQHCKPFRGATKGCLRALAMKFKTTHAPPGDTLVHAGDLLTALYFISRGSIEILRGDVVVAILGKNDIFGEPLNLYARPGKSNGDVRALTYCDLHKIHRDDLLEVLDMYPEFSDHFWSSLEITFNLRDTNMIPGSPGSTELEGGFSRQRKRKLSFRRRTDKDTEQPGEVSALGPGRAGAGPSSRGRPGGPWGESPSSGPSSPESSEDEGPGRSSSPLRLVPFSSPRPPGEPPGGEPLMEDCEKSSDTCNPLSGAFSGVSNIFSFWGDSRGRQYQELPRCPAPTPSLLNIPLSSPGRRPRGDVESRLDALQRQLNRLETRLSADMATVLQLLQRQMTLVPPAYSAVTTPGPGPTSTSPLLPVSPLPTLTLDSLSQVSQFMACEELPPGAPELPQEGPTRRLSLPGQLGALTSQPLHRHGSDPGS

For the compound `N#CC1(O)CCCCC1`, the max response in [1] is 4.69%; in test [4], -4.06%; in [5], 2.71% (inactive); in test [14], -1.44% (inactive); in test [17] it was 5.72% (inactive). For the same compound, the compound was classed as inactive in test [2] and in test [3]. Further, the activity change % (negative = inhibition) in test [6] is -16% (inactive). Also, the Potency entry in [7], in test [8], in test [11], in test [12], in [13] and in test [15] was “inactive” throughout. Moreover, the Potency entry in test [16] was “inactive”. For the same compound, the activation in test [9] is 0.526% (inactive); in test [10], -2.59% (inactive).

In the case of `CC(=O)OC(C)C`, the max response in test [1] is 0.6%; in [4], 7.8%; in test [5], 7.02% (inactive); in test [14], -3.3% (inactive); in [17], -4.19% (inactive). Further, the outcome in [2] and in test [3] was inactive. Also, the activity change % (negative = inhibition) in test [6] is 7.16% (inactive). For the same compound, the Potency result in [7], in test [8], in test [18], in [11], in test [12] and in [15] was “inactive” in each case. The Potency result in [16] was “inactive”. Also, in test [9], the activation is -0.528% (inactive).

Turning to `Nc1cc(S(=O)(=O)O)ccc1O`, the max response was 6.72% in test [1]; 0.685% in test [4]; 10% (inactive) in test [5]; -7.35% (inactive) in test [14]; 3.72% (inactive) in test [17]. Moreover, the result in test [2], in [3] and in test [19] was inactive. In test [6], the activity change % (negative = inhibition) was 6.95% (inactive). Besides, the Potency result in [7], in test [8], in test [18], in [12], in test [13] and in test [15] was “inactive” throughout. The Potency entry in test [16] was “inactive”. In addition, the activation in [9] is -1.55% (inactive).

With `Cc1ccc(C)o1`, the max response in [1] is 16.3%; in [4], 5.87%; in test [5] it was -4.44% (inactive); in test [14] it was -7.85% (inactive); in test [17], -12.8% (inactive). Also, the compound was called inactive in [2], in [3] and in [19]. Further, the activity change % (negative = inhibition) in test [6] was -3.98% (inactive). The Potency result in [7], in test [8], in [18], in test [11], in test [12] and in test [15] was “inactive” each time. Further, the Potency entry in [16] is “inactive”. Besides, the activation was -6.1% (inactive) in [9] and -0.971% (inactive) in test [20].
